Screening data as filed in PubChem BioAssay.
SARS PLpro yeast: qHTS of Yeast-based Assay for SARS-CoV PLP | S. cerevisiae expressing SARS-CoV PLpro, growth rescue | 0.19% of 330,000 active | Potency, µM (series often up to 32.9 µM), for the others: at the highest dose activity, positive = growth rescue, usual class: activators; calls by dose curve; also: potency is read from the fitted curve at half-maximal effect; 0% is about no effect; nearly all actives have a fitted effect of over 55% in size
Marburg entry inh: qHTS for inhibitors of binding or entry into cells for Marburg Virus; Marburg virus pseudotyped entry inhibition, cell reporter; Potency, µM (doses to about 37.8 µM), inactives show top-dose activity change, negative = inhibition, hits mostly inhibitors; 1.8% of 300,000 active; AID 540276, 2011; calls by dose curve; tested in HEK293 cells; also: potency is read from the fitted curve at half-maximal effect; % is scaled to controls: 0 for no effect and ±100 for the full control effect
LASV entry inh: qHTS for Inhibitors of binding or entry into cells for Lassa Virus; AID 540256, 2011; 1.2% of 300,000 active; Potency, µM (doses to about 37.9 µM), inactives show at the top dose activity change, negative = inhibition, actives largely listed as inhibitors; Lassa virus pseudotype entry inhibition, cell reporter; calls by dose curve; tested in HEK293 cells; also: potency is read from the fitted curve at half-maximal effect; % is scaled to controls: 0 for no effect and ±100 for the full control effect; nearly all actives have a fitted effect of over 50% in size
FMDV antiviral: High Throughput Screening for Foot and Mouth Disease Virus Antivirals; FMDV antiviral cell-based qHTS; Potency, µM (series often up to 57.9 µM), for inactives: at the top dose activity change, negative = inhibition, most hits filed as inhibitors; 1.2% of 410,000 active; AID 1159524, 2015; calls by dose curve; tested in HEK293T cells; also: read-out not given here; potency is read from the fitted curve at half-maximal effect; % is scaled to controls: 0 for no effect and ±100 for the full control effect; nearly all actives have a fitted effect of over 45% in size
HCV inhibitor: qHTS Assay for Inhibitors of Hepatitis C Virus (HCV). 3.4% of 340,000 active. Huh7.5.1 HCVcc-Cre infection, luciferase reporter, 44 h. Potency, µM (top dose mostly 41.8 µM), inactives show at the top dose activity change, negative = inhibition, actives largely listed as inhibitors; active = well fitted inhibition curve with a large enough effect; inconclusive = small, poorly fitted or top-dose-only effect, or another doubt; inactive = no such curve, though single readings can be large or run the other way; also: potency is read from the fitted curve at half-maximal effect; % is scaled to controls: 0 for no effect and ±100 for the full control effect
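Seed cells (1,000/well) for 4 h; treat with compound and infect with HCVcc-Cre, moi about 0.5. Incubate 44 h, then detect luciferase activity.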
HCMV antiviral: qHTS Assay for inhibitors of the human cytomegalovirus (HCMV); activity change, negative = inhibition, % at 57.5 µM; HFF cells, HCMV-luciferase reporter, 72 h; hits give low values; AID 1259415, 2018; 4.5% of 410,000 active; in the data active = activity change below about -60%; inconclusive = no clear call, values can overlap the other calls; inactive = above about -39%; also: % is scaled to controls: 0 for no effect and ±100 for the full control effect
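Cell-based, HFFs, 1000 cells/well, 16 h 37C; cpds in DMSO + HCMV-luc, MOI 1 PFU/cell; 72 h 37C; OneGlo luminescence after 5 min RT; norm. to buffer vs Salinomycin 10uM.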
* hit, by the source's call; ? = inconclusive; / = not tested or not shown; [ ] = dose if it differs, or a comment. This is a sample that favours compounds with a hit; in the whole collection about 8% have one here.

SMILES	SARS PLpro yeast	Marburg entry inh	LASV entry inh	FMDV antiviral	HCV inhibitor	HCMV antiviral
COc1ccc(CCNc2nc(-c3sc(N)nc3C)cs2)cc1OC	0%	?	-20%	10µM*	-9%	-11
CC(=O)N1c2ccc(S(=O)(=O)N3CCC(C(=O)Nc4ccc(F)cc4)CC3)cc2CC1C (stereo not drawn)	-3%	-24%[46.1 µM]	-8%[46.1 µM]	-28%	11µM*	?
C=C(C)CNC(=S)N/N=C1\CCCCc2ccccc21	-55%	-31%[46.1 µM]	?	-18%	-26%	-61*
CCN1CCOC(=O)C1CC(=O)Nc1ccc(Br)cc1 (stereo not drawn)	/	4%[46.1 µM]	12%[46.1 µM]	15%	/	16
CCOC(=O)N1CCN(CC(=O)Nc2ccc(Oc3ccccc3)cc2)CC1	1%	-27%	0.56µM*	?	-17%	-29
